Hits are enriched below; roughly 1.8% of the tested compounds scored in any of these assays.
H9c2 protect: cardioprotection against H2O2-induced cell death, primary screen, uHTS, H9c2 cells, ATPLite luminescence; actives 0.63% (n = 360,000); H9c2 cardiomyocytes, H2O2 injury protection, 2 h; protection from H2O2 cell death, % at 20 µM; AID 588492, 2011;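 active means compounds giving at least 50% protection of heart cells from peroxide-induced death in the single-dose screen, raw or plate-pattern-corrected value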;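 further: 0% = DMSO wells with peroxide and 100% = DMSO wells without peroxide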
HDAC3 inh: HDAC3 deacetylase inhibitors, primary screen, biochemical, fluorescence, cell-free homogeneous; recombinant HDAC3, fluorogenic peptide/trypsin coupled; Histone deacetylase 3 (Homo sapiens), O15379; inhibition, % at 8.3 µM; actives 0.15% (n = 320,000); AID 2718, 2010; in the data active means inhibition above about 26%, passing the limit was not always enough; inconclusive means no clear call, values can overlap the other calls
Target sequence (O15379 whole entry, looked up): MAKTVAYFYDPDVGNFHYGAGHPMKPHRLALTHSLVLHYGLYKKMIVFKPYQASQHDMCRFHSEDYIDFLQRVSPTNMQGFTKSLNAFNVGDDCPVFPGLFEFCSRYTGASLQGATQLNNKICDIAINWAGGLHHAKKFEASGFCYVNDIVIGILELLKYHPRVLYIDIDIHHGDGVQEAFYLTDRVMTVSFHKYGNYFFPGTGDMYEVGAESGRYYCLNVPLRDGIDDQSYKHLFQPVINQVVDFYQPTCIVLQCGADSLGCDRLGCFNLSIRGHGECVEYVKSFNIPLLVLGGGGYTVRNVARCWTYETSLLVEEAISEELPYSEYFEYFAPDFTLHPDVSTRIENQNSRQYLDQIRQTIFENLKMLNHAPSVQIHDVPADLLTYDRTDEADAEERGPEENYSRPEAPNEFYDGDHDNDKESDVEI
GRK2 aptamer HTS: compounds blocking aptamer binding on GRK2 – biochemical, human GRK2, bead flow cytometry, HTS, primary screen; actives 0.59% (n = 330,000); FAM-aptamer displacement from GRK2; inhibition of aptamer binding, % at 10 µM;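 active means inhibition of aptamer binding above 40%, roughly 3 SD of noise, on plates passing a quality check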;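 further: median bead fluorescence of bound FAM aptamer so fluorescent compounds give negative values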
Neddylation inh: inhibitors of cullin neddylation, primary screen, biochemical, TR-FRET, uHTS, NAE and Ubc12; inhibition, % at 25 µM; actives 0.58% (n = 360,000); AID 651699, 2012; in the data active means inhibition above about 36%
* = called active by the depositor; u = inconclusive; x = no result given.

SMILES	H9c2 protect	HDAC3 inh	GRK2 aptamer HTS	Neddylation inh
COc1cc(/C=N/Nc2nc(N3CCCC3)nc(N3CCCC3)n2)ccc1O	5.6	37.8*	0.0	5.3
COc1ccc(OC)c(Nc2nc(N)nc(-c3cc4ccccc4o3)n2)c1	56.1*	2.7	0.0	24.5
COCCNC(=O)c1c[nH]c2ccc(S(=O)(=O)N3CCc4ccccc43)cc2c1=O	0.7	-0.4	0.0	-4.5
CCOc1ccc(NC(=O)CC2SC(=O)N(c3ccccc3)C2=O)cc1 (stereo not drawn)	3.4	39.7*	1.0	-9.9
CN(CC(=O)O)S(=O)(=O)c1ccc2c(c1)NC(=O)CC(=O)N2	4.5	1.4	0.0	2.4
CCc1nnc(NC(=O)CCC(=O)N2CCN(C3c4ccccc4-c4ccccc43)CC2)s1	61.2*	9.6	0.0	-6.3
COc1ccc(CN2C(=O)c3cccnc3C2Nc2ccc(OC)c(Cl)c2)cc1 (stereo not drawn)	0.5	x	0.0	-0.1
Cc1ccc(NC(=O)c2ncn[nH]2)cc1	-0.3	-7.2	5.0	0.2
Cc1sc2nc(CSCC(=O)N(C)CC(=O)Nc3ccc(F)cc3)[nH]c(=O)c2c1C	53.8*	2.5	1.0	11.4
CCN(C[C@H]1N[C@@](C)(C(=O)OC)[C@H]2C(=O)N(Cc3ccccc3)C(=O)[C@@H]12)C(=O)c1ccc(C(C)(C)C)cc1	57.0*	x	2.0	-0.2
CC1(C)Cc2c(c(N3CCOCC3)nc3sc4c(NN)ncnc4c23)CS1	59.2*	4.8	0.0	25.6
c1csc(CNc2ncnc3ccc(-c4ccc5c(c4)OCCO5)cc23)c1	-0.7	-0.4	0.0	36.1*
CCOC(=O)c1cc(OC)c2cccc(CN3CCC(C)(C(=O)NCCOC)C3)c2c1 (stereo not drawn)	3.8	x	x	50.1*
CCOC(=O)C(=O)Nc1nc(-c2ccccc2)c(-c2ccccc2)o1	5.2	3.4	2.0	6.8
COc1ccc(-c2cc(C(=O)N(C)Cc3cccc(OC)c3OC)c3ccccc3n2)cc1OC	28.8	2.1	0.0	x
O=C(NCCN1CCN(c2ccccc2F)CC1)c1cccn2c(=O)c3ccccc3nc12	71.2*	2.9	3.0	42.6*
COc1ccc(-c2cc(=O)c3ccccc3[nH]2)cc1	56.4*	-4.7	0.0	5.6
Cc1cccc2nc3ccccc3cc12	-1.5	2.5	2.0	39.0*
O=C(N/N=C/c1cn(-c2ccccc2)nc1-c1ccc(F)cc1)c1ccc2c(c1)OCO2	29.3	-3.4	0.0	12.3
N#C/C(=C\c1ccncc1)c1nc2c(s1)CCCC2	-1.2	-6.8	0.0	56.6*
CC1=C([N+](=O)[O-])C(c2ccc(Cl)cc2)NC(=O)N1C (stereo not drawn)	3.8	-2.0	0.0	-11.9
O=c1[nH]c(SCc2n[nH]c(=S)n2-c2ccccc2)nc2sc3c(c12)CCC3	61.9*	-9.6	2.0	1.0
Nc1ccc2nc(-c3cccs3)[nH]c2c1	66.0*	-87.8	0.0	x
C[C@@H](c1ccccc1)N1C[C@H]2CCCN2c2cc(Br)ccc2S1(=O)=O	-5.2	x	41.0*	5.4
O=C(O)c1c2c(nc3ccccc13)/C(=C/c1cccc([N+](=O)[O-])c1)CCC2	3.6	5.2	1.0	-30.1
SMILES	H9c2 protect	HDAC3 inh	GRK2 aptamer HTS	Neddylation inh
O=C(NC1CCCCC1)C(c1ccc2ncccc2c1)N(Cc1ccco1)C(=O)c1ccc2c(c1)OCCO2 (stereo not drawn)	55.8*	1.3	1.0	3.6
COC1=CC(=O)CC(C)C12Oc1c(Cl)c(OC)cc(OC)c1C2=O (stereo not drawn)	8.8	x	5.0	37.1
O=C(Nc1ccc(NC(=O)C2CC2)cn1)c1ccccc1	-14.2	-4.6	1.0	-3.4
COC(=O)c1c(NC(=O)c2nc3ccccc3s2)sc2c1CCN(C(C)=O)C2	58.3*	-4.5	0.0	-60.2
C[C@H](CO)N1C[C@H](C)[C@H](CN(C)Cc2ccc(Oc3ccccc3)cc2)Oc2cc(Br)ccc2S1(=O)=O	-14.0	x	x	-6.0
COCCN1Cc2cccc(C(=O)Nc3cccc(-c4nc5ccccc5[nH]4)c3)c2C1=O	54.1*	x	0.0	34.0
CCC(CC)c1nnc(NC(=O)CS(=O)(=O)c2ccccc2)s1	5.0	u	1.0	0.0
COc1ccc(/C(C)=N/Nc2ccc(C(=O)O)cc2)cc1OC	3.1	x	4.0	-17.3
N=c1c(C(=O)NCc2ccccc2)cc2c(=O)n3ccccc3nc2n1Cc1ccco1	7.1	-9.7	0.0	x
Cc1[nH]c2ccccc2c1/C=N/Nc1nc(Nc2ccccc2)nc(N2CCOCC2)n1	59.5*	14.1	2.0	-9.9
Cc1nn(-c2ccccc2)nc1C(=O)Nc1cccc(C(=O)NC2CC2)c1	61.3*	x	x	-5.7
Cc1cnc(C=O)c2cccc([N+](=O)[O-])c12	57.4*	x	x	2.2
CCC1=NN(C(=O)C(=O)Nc2ccc(OC)cc2)C(O)(C(F)(F)F)C1 (stereo not drawn)	0.3	-4.8	0.0	-1.4
COc1ccc(C(=O)NNC(=O)CNC(=O)C2CCCCC2)cc1	-5.9	-5.2	1.0	-5.3
COc1cc2c(cc1OC)CN(c1nc(-c3cccnc3)nc3ccccc13)CC2	57.8*	-0.9	2.0	-22.7
COc1ccc(-c2cc(C(=O)N3CCN(c4ccccn4)CC3)c3ccccc3n2)cc1	-11.5	-2.7	4.0	34.3
COc1ccc(OCC(NS(=O)(=O)c2ccc(-n3cnnn3)cc2)C(C)C)cc1 (stereo not drawn)	-4.4	3.6	3.0	-3.7
CCCNC(=O)c1ccc(N2CCC3(CC2)CC(c2ccccc2)=NO3)c(NC(=O)c2ccco2)c1	89.8*	-2.0	0.0	-55.1
CCCN(CC(=O)Nc1ccccc1C)C(=O)c1cccc(-n2cnnn2)c1	-0.6	-5.9	5.0	0.4
Cc1cccc(Nc2nc3c(c(=O)n(C)c(=O)n3C)n2Cc2ccccc2)c1	2.6	x	x	-13.5
O=c1[nH]c2ccccc2nc1-c1cccs1	17.8	-31.2	6.0	x
CCn1c(CSc2nc3ccccc3s2)nnc1SCC(=O)c1ccc(Cl)cc1	-20.9	-0.1	1.0	-84.0
CCn1c(N2CCN(C(=S)NCC(C)C)CC2)nc2ccccc21	-3.1	-17.3	4.0	0.4
CCN(Cc1ccccc1)C(=O)COC(=O)[C@@H]1CCCN1C(=O)c1cccs1	1.0	5.5	1.0	-3.1
Cc1nn(-c2ccccc2)c(C)c1/C=N/NC(=O)c1cc(C2CC2)[nH]n1	60.5*	6.1	3.0	-2.6
C[n+]1cccc2cccc([O-])c21	-1.7	x	x	54.7*
Cc1ccc(-c2c(C(=O)N/N=C/c3ccc4c(c3)OCO4)nnn2-c2nonc2N)cc1	4.1	-8.4	0.0	49.6*
O=C(Nc1cc([N+](=O)[O-])ccc1C(=O)Nc1cccnc1)c1ccccc1	5.2	7.0	1.0	-41.9
CC(C)c1nc(C(=O)N2CCCC(N3CCN(c4cccc(Cl)c4)CC3)C2)cs1 (stereo not drawn)	-1.4	-0.2	0.0	-4.4
C=CC[C@H](CC(=O)N[C@H](CO)Cc1ccccc1)C(=O)N[C@@H](COC(=O)[C@@H](CC=C)CC(=O)OC(C)(C)C)Cc1c[nH]c2ccccc12	4.6	31.9*	4.0	-26.9

Source: PubChem
